CHX counter: counter-screen hit for Shiga toxin inhibitors, cycloheximide; AID 2314; cell reporter, cycloheximide protein synthesis inhibition counterscreen; max response, %; 12% of 300,000 active; in the data active means max response mostly above about 13%, no sharp cut-off; inactive means mostly below about 14%; further: read at 38.3 µM for the half of the compounds with a filed dose; 0% is about no effect
Pf growth 48h: P. falciparum growth inhibition at 48 hours (one generation); P. falciparum luciferase growth in erythrocytes, 48 h; 5.9% of 310,000 active; AID 504832; Potency, µM (top dose mostly 28.7 µM), inactives show top-dose activity change, negative = inhibition, most hits filed as inhibitors; further: potency means the concentration at half of the fitted maximal effect; on the % scale 0 is the no-effect control and ±100 the full control effect
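A one-generation exposure of luciferase-tagged malaria parasites in RPMI 1640/Albumax erythrocyte culture, 37 C and 5% CO2. Inhibition is inferred from decreased luminescence after adding detection reagent.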
FBPA Giardia inh: blocks Giardia fructose-bisphosphate aldolase activity; purified Giardia FBPA; Potency, µM (top dose mostly 59.6 µM), for the others: top-dose activity, negative = inhibition, usual class: inhibitors; 0.71% of 290,000 active; AID 2451; further: potency means the concentration at half of the fitted maximal effect; on the % scale 0 is the no-effect control and ±100 the full control effect; nearly all actives have a fitted effect of over 55% in size
Target sequence (A8B2U2 whole entry, looked up): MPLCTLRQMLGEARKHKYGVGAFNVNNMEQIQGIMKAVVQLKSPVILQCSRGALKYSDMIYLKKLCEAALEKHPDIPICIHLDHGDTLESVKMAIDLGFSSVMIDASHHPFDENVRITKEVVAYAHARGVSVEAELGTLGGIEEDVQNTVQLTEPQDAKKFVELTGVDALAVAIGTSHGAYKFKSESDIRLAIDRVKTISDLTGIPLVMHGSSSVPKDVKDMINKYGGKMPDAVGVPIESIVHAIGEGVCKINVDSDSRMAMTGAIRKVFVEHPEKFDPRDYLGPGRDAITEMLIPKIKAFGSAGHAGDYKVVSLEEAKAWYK
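40 nM FBPA preincubated 10 min at RT with compound (up to 57.5 uM final), then substrate plus GAPDH/TPI/NAD/arsenate coupling and diaphorase/resazurin added. Fluorescence read after 20 min at RT, 525/598 nm.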
NS1 inh: blocks influenza NS1 protein function. 0.4% of 270,000 active. Potency, µM (highest dose often 46.1 µM), for the others: at the top dose activity, positive = more growth. AID 2326; calls by dose curve; further: potency means the concentration at half of the fitted maximal effect; actives are rising curves; nearly all actives have a fitted effect of over 50% in size
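A cell-based growth assay was used: compounds that relieve NS1-induced slow growth of budding yeast raise OD600. Assay medium was yeast nitrogen base with ammonium sulphate and -URA supplement, pH 6.0, with 2% galactose.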
Pf growth 96h: P. falciparum growth inhibition at 96 hour, primary screen for plastid delayed-death inhibitors; 6.9% of 320,000 active; P. falciparum luciferase reporter growth, 96 h; Potency, µM (series often up to 28.7 µM), for the others: top-dose activity change, negative = inhibition, hits mostly inhibitors; further: potency means the concentration at half of the fitted maximal effect; on the % scale 0 is the no-effect control and ±100 the full control effect
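Plates of compound plus infected erythrocytes (2% hematocrit, 0.05% parasitemia final) incubate 96 hours, 37 C, 5% CO2. Detection reagent added; reduced luminescence from the parasites' luciferase reporter flags inhibition.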
Shiga inhibitor: inhibitors of Shiga toxin in Vero cells; Vero cells, Shiga toxin protein synthesis inhibition reporter; inhibition, % at 38.7 µM; 9.2% of 290,000 active; AID 2315; in the data active means inhibition mostly above about 28%, no sharp cut-off; inactive means mostly below about 43%; further: 0% is about no effect
Numbers without * were called inactive; [ ] = another dose, or the depositor's remark. The list is not random: actives were taken first. Their share in the collection is about 21%. Unless noted, the call rests on the fitted dose curve; in most records, active means well fitted curve in the direction sought with a large enough effect; inconclusive means small, poorly fitted or top-dose-only effect, or another doubt; inactive means no such curve, though single readings can be large; an effect the other way counts as inactive or inconclusive.

For COc1ccc(NC(=O)C23CCC(C)(C(=O)O2)C3(C)C)cc1 (stereo not given) the results were CHX counter 7, Pf growth 48h -1%, FBPA Giardia inh 2%, NS1 inh 2%, Pf growth 96h 23% and Shiga inhibitor 22.
Screening O=C1[C@@H]2C[C@@H]3C[C@H]1C[C@@](O)(C3)C2 returned Pf growth 48h -3% and Pf growth 96h -2%.
O=C(COc1coc(CN2CCN(Cc3ccccc3)CC2)cc1=O)Nc1ccccc1 was read as Pf growth 48h -9% and Pf growth 96h -20%.
Screening COc1cc(-c2nnc(-c3cccs3)o2)cc(OC)c1OC returned CHX counter 2, Pf growth 48h -19%, FBPA Giardia inh -10%, NS1 inh -6% and Shiga inhibitor 16.
`CCN(c1ccccc1)S(=O)(=O)c1ccc(Cl)c(NC(=O)CN2CCCCCC2)c1` gave CHX counter 3, Pf growth 48h 5.9µM*, FBPA Giardia inh inconclusive, NS1 inh -1%, Pf growth 96h inconclusive and Shiga inhibitor 3.
COc1ccc(OC)c(COC(=O)c2cc([N+](=O)[O-])ccc2N2CCOCC2)c1 was read as Pf growth 48h 4.7µM* and Pf growth 96h 2.9µM*.
`Cc1cc(C(=O)CS(=O)(=O)c2ccc(F)cc2)cc(C)c1OC(=O)N(C)C` gave CHX counter 44*, Pf growth 48h inactive, FBPA Giardia inh 0%, Pf growth 96h 149% and Shiga inhibitor 89*.
CCCCNC(=S)Nc1ccc(C(F)(F)F)cc1 was read as CHX counter 19*, Pf growth 48h inconclusive, FBPA Giardia inh 0%, Pf growth 96h inconclusive and Shiga inhibitor 30*.
Cc1ccc(C2=NN(C(=O)CCl)C(c3cccs3)C2)o1 (stereo not given) was read as CHX counter 23*, Pf growth 48h 3.7µM*, FBPA Giardia inh -1%, NS1 inh -26%, Pf growth 96h 2.1µM* and Shiga inhibitor 6.
`CCN(CC)CCOC(=O)c1cc(Cl)c(N)cc1OC` gave Pf growth 48h 33%, FBPA Giardia inh -1%, NS1 inh -1% and Pf growth 96h 68%.
`O=C(CCNC(=O)c1ccccc1)Nc1cccnc1` gave CHX counter -3, Pf growth 48h 14%, FBPA Giardia inh 7%, Pf growth 96h 2% and Shiga inhibitor 14.
COc1ccccc1CNc1ncnc2ccc(-c3ccoc3)cc12 was read as FBPA Giardia inh 4%.
N/C(=N\OC(=O)Cc1cccs1)c1cccc([N+](=O)[O-])c1 was read as CHX counter 26*, Pf growth 48h 21%, FBPA Giardia inh 0%, NS1 inh 4%, Pf growth 96h inconclusive and Shiga inhibitor 44*.
`COc1ccc([C@]23Cc4cc(C#N)ccc4C(O2)c2c(c4ccc(OC)cc4oc2=O)O3)cc1` gave CHX counter -3, Pf growth 48h inconclusive, FBPA Giardia inh -6%[12.9 µM], NS1 inh 6%, Pf growth 96h inconclusive and Shiga inhibitor inactive.
Screening OC(COc1ccc(Br)cc1)CN1CCN(c2ccccc2)CC1 (stereo not given) returned CHX counter -3, Pf growth 48h 12%, FBPA Giardia inh 6%, NS1 inh -4%, Pf growth 96h inconclusive and Shiga inhibitor -5.
Screening CCCOC(=O)c1ccc(NC(=O)C2CCCO2)cc1 (stereo not given) returned CHX counter 39*, Pf growth 48h 136%, FBPA Giardia inh 1%, NS1 inh -17%, Pf growth 96h -18% and Shiga inhibitor 66*.
For COc1ccccc1CNC(=O)CCCn1nc(C)c2c(C)n(-c3ccccc3)nc2c1=O the results were CHX counter -4, Pf growth 48h -25%, NS1 inh -10%, Pf growth 96h 12µM* and Shiga inhibitor -3.
Screening CCOC(=O)CCSc1nc2c(c(C(F)(F)F)c1C#N)CCC2 returned CHX counter -4, Pf growth 48h 9.3µM*, FBPA Giardia inh 3%, NS1 inh -14%, Pf growth 96h -27% and Shiga inhibitor -22.
`Nc1n[nH]c(-c2ccc(F)cc2)n1` gave CHX counter 8, Pf growth 48h 19%, FBPA Giardia inh 5%, NS1 inh 5%, Pf growth 96h -7% and Shiga inhibitor 13.
Cc1cc(C)n(-c2nc3ccccc3c(=O)n2OCC(=O)OCc2ccccc2)n1 was read as CHX counter 15*, Pf growth 48h 1.5µM*, FBPA Giardia inh 3%, NS1 inh -86%, Pf growth 96h inconclusive and Shiga inhibitor 36.
For CN(C)c1cccc2c(S(=O)(=O)N3CCCC3)cccc12 the results were CHX counter 34*, Pf growth 48h -2%, FBPA Giardia inh -7%, NS1 inh -31%, Pf growth 96h -3% and Shiga inhibitor 27.
NC(=O)C1CCN(CC(O)COc2ccc(-c3ccccc3)cc2)CC1 (stereo not given) was read as CHX counter 2, Pf growth 48h inconclusive, FBPA Giardia inh -2%, NS1 inh 12%, Pf growth 96h inconclusive and Shiga inhibitor -11.
CCN(c1ccccc1)S(=O)(=O)c1ccc(OC)c(NC(=O)CNC)c1 was read as CHX counter -2, Pf growth 48h -16%, FBPA Giardia inh inconclusive, NS1 inh 4%, Pf growth 96h -9% and Shiga inhibitor -8.
CC(=O)Nc1ccc(N2S(=O)(=O)c3ccccc3S2(=O)=O)cc1 was read as CHX counter -2, Pf growth 48h -16%, FBPA Giardia inh 4%, NS1 inh -6%, Pf growth 96h 12µM* and Shiga inhibitor -11.
CCOC(=O)c1c(C)[nH]c(C(=O)OC(C)C(=O)NCc2ccccc2)c1C (stereo not given) was read as Pf growth 48h -18% and Pf growth 96h 62%.
O=C(COC(=O)Cc1cccs1)Nc1ccc(OC(F)(F)F)cc1 was read as Pf growth 48h -11% and Pf growth 96h 5%.
Cc1ccccc1S(=O)(=O)Cc1ccc(C(=O)NCCN(Cc2ccccc2)C(C)C)o1 was read as CHX counter -2, Pf growth 48h 5.2µM*, NS1 inh 1%, Pf growth 96h -9% and Shiga inhibitor -8.
O=C(NC1CCCC1)C1=COCCO1 was read as CHX counter -5, Pf growth 48h 18%, FBPA Giardia inh 4%, NS1 inh 5% and Shiga inhibitor 3.
COc1cccc(CNC(=O)CCCn2nc(C)c3c(C)n(-c4ccc(C)cc4)nc3c2=O)c1OC was read as CHX counter -4, Pf growth 48h inconclusive, FBPA Giardia inh 16%, NS1 inh 0%, Pf growth 96h inconclusive and Shiga inhibitor -4.
